PLK1 PBD block: qHTS for Inhibitors of PLK1-PDB (polo-like kinase 1 - polo-box domain): Primary Screen | Serine/threonine-protein kinase PLK1 (Homo sapiens), P53350 | Plk1 PBD binding of FITC phosphopeptide, fluorescence polarization | Potency, µM, most hits filed as inhibitors | 360,000 compounds, 2.8% hits | AID 720504, 2013; further: series mostly up to about 57 µM; nearly all actives have a fitted effect of over 65% in size
PI5P4Ka inh: qHTS for Inhibitors of phosphatidylinositol 5-phosphate 4-kinase (PI5P4K); max response, %; Phosphatidylinositol 5-phosphate 4-kinase type-2 alpha (Homo sapiens), P48426; 330,000 compounds, 1.2% hits; PI5P4Kalpha enzyme, ADP-Glo luminescence, 60 min; hits give low values; active means max response of -50% or lower; inconclusive means between -30% and -50%; inactive means -30% or higher; further: value at the top dose of about 77 µM
Target sequence (P48426 whole entry, looked up): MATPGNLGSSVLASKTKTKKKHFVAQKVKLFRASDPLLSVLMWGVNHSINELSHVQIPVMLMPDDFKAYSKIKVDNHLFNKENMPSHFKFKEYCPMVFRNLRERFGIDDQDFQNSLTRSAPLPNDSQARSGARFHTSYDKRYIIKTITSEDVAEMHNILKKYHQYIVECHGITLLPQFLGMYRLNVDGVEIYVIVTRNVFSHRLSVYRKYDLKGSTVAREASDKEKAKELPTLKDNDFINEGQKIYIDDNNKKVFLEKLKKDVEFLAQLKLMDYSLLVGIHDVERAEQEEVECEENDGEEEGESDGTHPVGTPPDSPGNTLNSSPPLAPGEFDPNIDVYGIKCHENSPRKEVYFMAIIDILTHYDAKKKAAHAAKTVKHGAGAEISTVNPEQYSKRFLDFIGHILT
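Human PI5P4Kalpha with substrate in 0.038 M HEPES pH 7.4, 0.28 mM EGTA, 0.1% CHAPS, 5% DMSO; reaction started with 5 microM ATP (final), 60 min at room temperature. ADP formed read by ADP-Glo luminescence.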
VDR inhibitor: Inhibitors of the vitamin D receptor (VDR): qHTS; 400,000 compounds, 0.93% hits; Potency, µM, actives largely listed as inhibitors; VDR-SRC2-3 peptide fluorescence polarization, 2 h; Vitamin D3 receptor (Homo sapiens), P11473
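Two reagent solutions held at 4 deg C in the dark were dispensed, compounds pinned at 23 nl, and the mixture incubated 2 h at room temperature. Read-out: fluorescence polarization of VDR–SRC2-3 peptide binding.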
GCN5L2 inh: qHTS Assay for Inhibitors of GCN5L2. Potency, µM (titrated, usually from 58.9 µM), usual class: inhibitors. Histone acetyltransferase KAT2A (Homo sapiens), Q92830. 390,000 compounds, 0.21% hits. GCN5L2 HAT assay, ThioGlo1 CoA-SH fluorescence
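Enzyme at 20nM final was mixed with library compounds for 15 min at room temperature. Peptide H3(1-25) at 75uM, acetyl-CoA at 70uM and ThioGlo1 at 50uM were then added. Plates were read immediately and after 20 min (Ex340nm/Em540nm).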
Rango complex inh: qHTS Assay for Inhibitors of Rango (Ran-regulated importin-beta cargo) - Importin beta complex formation; Importin subunit beta-1 (Homo sapiens), Q14974; Rango CFP/YFP FRET sensor + importin beta, 45 min; Potency, µM (doses to about 92.2 µM); 340,000 compounds, 0.031% hits; AID 540263, 2011; calls by dose curve; further: nearly all actives have a fitted effect of over 15% in size
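FRET biosensor Rango (snurportin 1 IBB between N-terminal EYFP and C-terminal Cerulean), 50 nM in PBS/1 mM DTT/0.02% Tween-20/0.1% BSA, preincubated 5 min RT with compound; 0.125 microM importin beta added, 45 min RT, CFP/YFP FRET ratio read.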
Rango release inh: qHTS Assay for Inhibitors of RanGTP induced Rango (Ran-regulated importin-beta cargo) - Importin beta complex dissociation; AID 540253, 2011; Biochemical FRET Rango-importin beta, RanGTP-induced dissociation; 340,000 compounds, 0.071% hits; Potency, µM (highest dose often 46.1 µM); Snurportin-1 (Homo sapiens) + GTP-binding nuclear protein Ran (Homo sapiens) + Importin …; calls by dose curve; further: nearly all actives have a fitted effect of over 45% in size
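Quantitative HTS using a FRET biosensor: 0.1 uM Rango, 0.25 uM importin beta, 0.6 uM Ran, 2 mM GTP, 0.2 uM RCC1 final, PBS with DTT, Tween-20 and BSA. Post-read taken 45 min after Ran addition.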
Hits are given with their value; . = inactive; ? = inconclusive; / = not tested or not shown; [ ] = remark or other dose. Only some compounds are listed: those with a hit (about 3.6% of all), similar ones and a draw of the others. Unless noted, the call rests on the fitted dose curve; in most records, active means well fitted curve in the direction sought with a large enough effect; inconclusive means small, poorly fitted or top-dose-only effect, or another doubt; inactive means no such curve, though single readings can be large; an effect the other way counts as inactive or inconclusive.

SMILES	PLK1 PBD block	PI5P4Ka inh	VDR inhibitor	GCN5L2 inh	Rango complex inh	Rango release inh
Cc1cccc(-n2c(/C=C/c3c[nH]c4ccccc34)nc3ccccc3c2=O)c1	/	/	.	.	/	/
Cc1cc(-n2c(/C=C/c3cccs3)nc3ccccc3c2=O)ccc1Br	/	/	.	.	/	/
Oc1ccc2c3c1O[C@H]1c4c(c5ccccc5n4Cc4ccccc4)C[C@@]4(O)C(C2)N(CC2CC2)CC[C@]314	/	/	?	.	/	/
CCC(Oc1ccc(Cl)cc1)C(=O)OC1CC2CCC(C1)N2C (stereo not given)	/	/	.	.	/	/
CC(C)N(Cc1ccccc1)C(=O)CCS(=O)(=O)c1ccc2c(c1)oc(=O)n2C	17µM	.	.	.	.	.
c1cc(CN2CCC3(CCNCC3)CC2)ccn1	/	/	.	.	/	/
O=C(O)c1cccc2c1NC(C(=O)O)C1CC(Sc3ccccc3[N+](=O)[O-])C(Cl)C21 (stereo not given)	8.4µM	-67	.	?	?	.
COC(=O)C1=C(N)Oc2c(c(=O)oc3ccccc23)C1c1cccnc1 (stereo not given)	.	.	.	.	.	.
CCN1C(=O)C(=C2C=C(C)N(Cc3ccco3)C(C)=C2)C(=O)N(CC)C1=S	.	.	.	.	?	?
Cc1cc(=O)oc2c1c(C)nn2-c1nn[nH]n1	11µM	?	?	.	.	.
C[S@@](=O)CCCCN=C=S	/	/	?	.	/	/
COc1cc(C(=O)Nc2ccc(Br)cc2C(=O)c2ccccc2Cl)cc(OC)c1OC	.	.	.	.	.	.
c1ccc2sc(C3(NCC4CC4)CCCCC3)cc2c1	/	/	.	.	/	/
O=C1CCCC2[C@@H]3CCCN4CCC[C@@H](CN12)C34 (stereo not given in full)	/	/	.	.[0.501 µM]	/	/
O=C(COc1ccccc1/C=C1/NC(=O)NC1=O)Nc1ccccc1	3.4µM	?	?	.	.	.
CC(=O)OCC(=O)[C@@H]1CC[C@H]2[C@H]3CC[C@H]4C[C@@H](O)CC[C@]4(C)[C@@H]3C(=O)C[C@@]12C	/	/	.	.	/	/
CC(=O)[O][Hg][c]1ccccc1	/	/	1.8µM	?	/	/
C#Cc1cccc2c1c(C(=O)c1ccc(Cn3c(C)nc4cnccc43)c(F)c1)cn2C(=O)N(C)C	/	/	.	.	/	/
C=C1C2C[C@]3(C4CC5[C@@]6(C)CC[C@H](O)[C@@]5(C3CC2=O)C4[N+]([O-])(CC)C6)[C@@H]1O (stereo not given in full)	/	/	.	/	/	/
S=C(c1ccc(Cl)cc1)N1CCOCC1	28µM	/	?	.	.	.
O=C1NC(=O)N(Cc2ccco2)C(=O)/C1=C/c1ccc(-c2cccc([N+](=O)[O-])c2)o1	0.42µM	-80	14µM	20µM	.	?
Oc1c(Cl)c(Cl)c(Cl)c(Cl)c1Cl	27µM	?	89µM	?	.	.
COc1ccc(-n2c(-c3ccccc3[N+](=O)[O-])nc3ccccc3c2=O)cc1	21µM	.	?	.	.	.
Cc1cc(/C=C2/C(=O)NC(=O)N(Cc3ccco3)C2=O)c(C)n1-c1ccccc1	?	?	.	.	?	?
CCN(CC)c1ccc(/C=C/[N+](=O)[O-])cc1	.	.	18µM	.	.	.

Source: PubChem BioAssay
